Reference: PubChem BioAssay AID1578 (Sanford-Burnham Center for Chemical Genomics, 2009)
In all, about 290,000 compounds went through this assay and about 3,000 (1%) were called active. Shown is part of a subset that was picked to be rich in actives. A number with no mark means an inactive call. Rule as the data show it: active = inhibition mostly above about 36% (no sharp cut-off); inactive = mostly below about 34%.

assay: inhibition of NOD1-driven NF-kB reporter – cell-based, luminescence, uHTS, primary screen (AID 1578); settings: NOD1-driven NF-kB luciferase reporter cells, at 4 µM, active compounds read high;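 also: HEK-293T reporter cells stimulated with the NOD1 agonist gamma-tri-DAP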

| Structure (SMILES) | inhibition |
| --- | --- |
| Cc1ccc(S[C@@H](CCN2CC[C@H](O)CCC2=O)c2ccccc2)cc1 | -12.3% |
| CC(=O)c1cccc(OCC(O)CNCC2CCCCC2)c1 (configuration not stated) | -5.6% |
| COc1cccc(/C=C/c2n[nH]c(=O)c(C#N)c2C)c1 | -7.2% |
| Cc1ccc(C(=O)N2CCN(c3ccccc3)CC2)cc1S(=O)(=O)N1CCCC1 | 3.9% |
| Cc1noc2ncnc(N3CCN(c4ccc(F)cc4)CC3)c12 | -41.6% |
| Cc1cc(/C=c2/sc3nc4ccccc4n3c2=O)c(C)n1-c1ccccn1 | 74.4% (active) |
| c1cc2[nH]snc2c2nc(C3CC3)nc12 | 63.2% (active) |
| COc1ccc(N2C(=O)c3ccc(C(=O)Nc4cc(OC)ccc4OC)cc3C2=O)cc1 | -3.6% |
| Cc1ccc(-c2noc(CCC(=O)NCc3ccco3)n2)cc1 | -0.8% |
| O=C(c1cnsn1)N1CCC(CO)(Cc2ccc(Cl)cc2)CC1 | -10.4% |
| COc1cccc(-c2ccc(NC(=O)C3CCCN(CCCn4cccn4)C3)cc2)c1 (configuration not stated) | -32.8% |
| COc1ccccc1NC(=O)CCc1nnc2ccc(N3CCN(C)CC3)nn12 | -20.3% |
| CC(=O)Nc1ccc(C2=NNC(=Nc3cccc(S(=O)(=O)N(C)C)c3)SC2)cc1 | -32.6% |
| COc1ccc(N(CC(=O)NCc2ccco2)C(=O)CNS(=O)(=O)c2ccc(Cl)cc2)cc1 | 4.6% |
| Cc1ccc(C(=O)NC2CC3CCCC(C2)N3Cc2ccccc2)cc1 (configuration not stated) | 59% (active) |
| Cc1ccc(NC(=O)CSc2nnc(/N=C/N(C)C)s2)cc1 | -37.6% |
| Cc1ccc(-c2noc(C3CCCCC3)n2)cc1 | -58.2% |
| Cc1cc(C(=O)N/N=C/c2c(C)nn(-c3ccccc3)c2Cl)n[nH]1 | -4.6% |
| CN1C=CC=C/C1=C1\SC(=S)N(N)C1=O | -40.2% |
| Cc1c(-c2ccccc2)sc2nc[nH]c(=S)c12 | -35.9% |
| Oc1[nH]c(=S)sc1C=C1N=c2ccccc2=N1 | -5.9% |
| CCOc1ccc(/C=C/C(O)=C2/C(=O)NC3(C)CC2c2ccccc2O3)cc1OC (configuration not stated) | 46.7% |
| COc1ccc(NS(=O)(=O)c2cc(NC(=O)CC(=O)c3ccc([N+](=O)[O-])cc3)ccc2C)cc1 | 54.7% (active) |
| Nc1nc(-c2ccccc2)cc(N2CCCCC2)n1 | 6.2% |
| COCCNC(=O)c1ccc(C)c(NC(=O)C2=C(C)OCCS2)c1 | -9.9% |
| Cc1ccc(CC(=O)NCc2ccc(Cl)cc2)cc1 | -57.8% |
